This is a sample that favours compounds with a hit; in the whole collection about 3.4% have one here.
GLS inh – blocks human kidney-isoform glutaminase activity. O94925. GLS enzymatic activity, qHTS titration. Potency, µM (highest dose often 45.5 µM), for inactives: top-dose activity change, negative = inhibition, most hits filed as inhibitors. 410,000 compounds, 0.21% hits; also: % is scaled to controls: 0 for no effect and ±100 for the full control effect
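Read-out is an Amplex red fluorescence increase coupled through glutamate oxidase and HRP, measured before and after 30 min room-temperature incubation. hKGA is in 45 mM KH2PO4 (pH 8.2) with 0.02% Tween-20; glutamine added as 1mM solution.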
PKM2 act – increases activity of human pyruvate kinase M2; 260,000 compounds, 0.34% hits; purified PKM2, Kinase-Glo ATP luminescence, activation; response scale: 0% is enzyme alone, no compound; Potency, µM (top dose mostly 57.5 µM), without a hit: at the top dose activation, hits mostly activators; also: % is scaled to controls: 0 for no effect and ±100 for the full control effect; nearly all actives have a fitted effect of over 55% in size
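Purified hPK-M2 (>95%) run at intermediate activity with 0.1 mM ADP and 0.5 mM PEP in 50 mM imidazole pH 7.2, KCl, MgCl2; 1 h room temperature. ATP formed read by Kinase-Glo luminescence; normalized to uninhibited and no-enzyme controls.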
Mito fusion yeast – inhibitors of mitochondrial division or activators of mitochondrial fusion; S. cerevisiae fusion-defective mutant growth rescue, CellTiterGlo 48 h; 320,000 compounds, 0.23% hits; Potency, µM (titrated, usually from 46.1 µM), for inactives: top-dose growth rescue (activation), hits mostly activators; also: % of control where 0% means no effect; nearly all actives have a fitted effect of over 45% in size
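Yeast fusion mutant, YPEG (non-fermentable carbon), compound, 48 h at 37C non-permissive; CellTiterGlo added, 10 min RT, luminescence read. Rescued growth = division inhibition.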
KAT2A inh – inhibitors of human GCN5L2 histone acetyltransferase; 390,000 compounds, 0.21% hits; GCN5L2 HAT assay, ThioGlo1 CoA-SH fluorescence; Potency, µM (top dose mostly 58.9 µM), for inactives: at the top dose activity change, negative = inhibition, usual class: inhibitors; also: % is scaled to controls: 0 for no effect and ±100 for the full control effect
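Titration-based screen in which CoA formation is detected via maleimide probe ThioGlo1 (50uM) turning fluorescent on thiol reaction; substrates H3(1-25) 75uM and acetyl-CoA 70uM, GCN5L2 20nM, 20 min incubation at room temperature.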
PLK1 PBD block – inhibitors of human PLK1 polo-box domain binding. Potency, µM, without a hit: max response, negative = inhibition, usual class: inhibitors. Plk1 PBD binding of FITC phosphopeptide, fluorescence polarization. P53350. 360,000 compounds, 2.8% hits; also: series mostly up to about 57 µM; % is scaled to controls: 0 for no effect and ±100 for the full control effect; nearly all actives have a fitted effect of over 65% in size
Target sequence (P53350 whole entry, looked up, the tested form may be a part): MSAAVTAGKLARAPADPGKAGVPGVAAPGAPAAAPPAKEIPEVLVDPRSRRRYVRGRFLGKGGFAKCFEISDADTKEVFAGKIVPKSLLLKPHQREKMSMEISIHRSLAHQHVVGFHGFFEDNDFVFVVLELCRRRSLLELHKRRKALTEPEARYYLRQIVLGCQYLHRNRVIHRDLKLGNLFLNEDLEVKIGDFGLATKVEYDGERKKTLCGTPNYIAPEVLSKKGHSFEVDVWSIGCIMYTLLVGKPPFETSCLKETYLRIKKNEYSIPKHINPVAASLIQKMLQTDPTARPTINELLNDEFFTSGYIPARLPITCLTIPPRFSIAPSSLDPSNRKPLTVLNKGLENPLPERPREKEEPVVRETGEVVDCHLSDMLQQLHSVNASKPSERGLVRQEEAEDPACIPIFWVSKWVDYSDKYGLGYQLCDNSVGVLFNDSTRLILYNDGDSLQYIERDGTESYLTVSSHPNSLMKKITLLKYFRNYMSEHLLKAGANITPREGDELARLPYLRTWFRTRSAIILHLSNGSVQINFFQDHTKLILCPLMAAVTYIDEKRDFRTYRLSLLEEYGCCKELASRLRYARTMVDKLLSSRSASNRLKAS
VDR inh – vitamin D3 receptor (human) inhibition. P11473. VDR-SRC2-3 peptide fluorescence polarization, 2 h. Potency, µM, for the others: max response, negative = inhibition, most hits filed as inhibitors. 400,000 compounds, 0.93% hits. AID 504847; also: % is scaled to controls: 0 for no effect and ±100 for the full control effect
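Inhibition of the VDR/SRC2-3 peptide interaction is quantified by fluorescence polarization. Compounds (23 nl, pintool) incubate with the reagents for 2 hours at ambient room temperature.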
* marks the source's active call; other numbers are inactive results; ? = inconclusive; . = no result given; [ ] = another dose, or the depositor's remark. Calls follow the shape of the dose curve; as a rule, active = well fitted curve in the direction sought with a large enough effect; inconclusive = small, poorly fitted or top-dose-only effect, or another doubt; inactive = no such curve, though single readings can be large; an effect the other way counts as inactive or inconclusive. Potency is read from the fitted curve at half-maximal effect.

SMILES	GLS inh	PKM2 act	Mito fusion yeast	KAT2A inh	PLK1 PBD block	VDR inh
COc1ccc(NS(=O)(=O)c2ccc3oc4ccccc4c3c2)cn1	9%	13%	25µM*	-3%	-6%	1%
Cc1ccc(O)c(N=Cc2cc(Cc3ccccc3)cc([N+](=O)[O-])c2O)c1	11µM*	-6%	7%	-1%	?	-10%
O=C(O)c1ccccc1N=Nc1ccc(O)cc1	44%	.	.	.	30µM*	?
O=C(NCc1ccccn1)c1c(O)c2cccc3c2n(c1=O)CC3	-2%	8.9µM*	-3%	-4%	-3%	24%
CSc1nc(NCCOC(C)=O)c(C#N)c(-c2ccc(C(C)(C)C)cc2)n1	-4%	.	.	-21%	.	5%
COc1ccc(C)cc1NC(=O)COC(=O)Cc1c[nH]c2ccccc12	8%	.	.	.	-1%	.
Cc1ccc(C(=O)Nc2nc(=O)n(C(=O)CC(C)C)s2)cc1	-4%	-2%	17%	0%	-19%	?
COc1ccc(C2CC(=O)N3CN(c4ccc(C)c(Cl)c4)CSC3=C2C#N)cc1 (stereo unspecified)	17%	-11%	5%	28µM*	24µM*	32µM*
COc1ccc(-n2c(-c3ccc(Cl)cc3Cl)n[nH]c2=S)c(OC)c1	11µM*	1%	-4%	1%	24µM*	?
CCCCC(=O)Nc1ncc2c(n1)CC(C)(C)CC2=O	-14%	6%	0%	-1%	-8%	-2%
O=c1c2ccccc2sn1-c1cc(S(=O)(=O)N2CCOCC2)ccc1N1CCCCC1	.	.	.	.	.	28µM*
COc1ccc(OCCn2c(CCNC(=O)C3CCCCC3)nc3ccccc32)cc1	.	.	.	.	.	-13%
CCN(CC)C(=O)C1=C(C)N(Cc2ccccc2)C(=O)C(CC(=O)NC2CC2)C1 (stereo unspecified)	-1%	.	.	.	-28%	.
Cc1cccc(-n2c(O)c(C=Nc3ccccc3-c3n[nH]c(=S)[nH]c3=O)c3ccccc3c2=O)n1	19%	-3%	2%	-8%	27µM*	-21%
Cn1c(=O)[nH]c(=O)c2c1[nH]c(=S)n2CCCc1ccccc1	?	-14%	-1%	16µM*	30µM*	40µM*
Cc1c(C(=O)Nc2ccc3c(c2)OCCO3)sc2ncnc(N3CCCCC3C)c12 (stereo unspecified)	-10%	-1%	11µM*	-19%	0%	8%
CC(C)(C)OC(=O)NCCCC[C@H](NC(=O)c1[nH]cnc1C(=O)Nc1ccc(CNC(=O)OC(C)(C)C)cc1)C(=O)OC(C)(C)C	-10%	1%	-18%	-5%	-2%	-6%
Clc1ccc([C@H](Cn2ccnc2)OCc2c(Cl)cccc2Cl)c(Cl)c1	-2%[20 µM]	.	.	-5%[21.4 µM]	.	?
CCc1nc2ccc(C(=O)NCCCn3ccnc3)cn2c1N(CC)C(=O)NCCc1ccccc1	5%	.	.	.	-10%	.
COc1ccc(/C=C2/SC(=S)N(CC(=O)O)C2=O)cc1OCc1ccc(Cl)cc1	11%	-20%	2%	?	30µM*	?
COc1ccc(NC(=O)CN(C)S(=O)(=O)c2ccc(Cl)cc2)c([N+](=O)[O-])c1	-15%	1%	1%	1%	6%	2%
Oc1ccc(Cl)cc1CNCc1ccc(Cl)nc1	28%	.	-9%	-1%	-2%	-2%
Cc1ccc(-c2cc(C(=O)NCCCn3ccnc3)c3cc(Br)ccc3n2)o1	1%	10%	-3%	-6%	24µM*	-6%
COC(=O)c1sccc1NC(=O)c1ccc2c(c1)OCO2	-14%	-4%	8%	-3%	-5%	1%
FC(F)(F)Oc1ccc(NC(=S)NCCCN2CCOCC2)cc1	1%	.	7%	-5%	12µM*	-7%
SMILES	GLS inh	PKM2 act	Mito fusion yeast	KAT2A inh	PLK1 PBD block	VDR inh
C=CC1=C2C=C(C3CC3)N(CCCOC(C)C)C=C2C(=O)C(C)(OC(=O)c2ccco2)C1=O (stereo unspecified)	.	-7%[11.5 µM]	.	.	.	.
O=C(NCCc1cccnc1)c1cc(COc2ccc(F)cc2F)on1	-10%	4%[0.46 µM]	4%	-1%	-1%	0%
O=C(c1cc(-c2ccc(O)cc2)on1)N1CCN(c2ccccc2)CC1	14%	-1%	24%	-23%	34µM*	0%
Nc1ccc2oc(Cc3ccc(Cl)cc3)nc2c1	3%	.	.	-10%	.	79µM*
CCOC(=O)CNC(=O)c1cccnc1	-10%	-1%	1%	24%	24µM*	-4%
COC(=O)[C@@]1(Cc2ccc(OC)cc2)[C@H]2c3cc(C(=O)N(C)C)n(CCc4ccccn4)c3C[C@H]2CN1C(=O)c1ccccc1	.	-1%	.	.	.	.
Cc1cc(-n2cnnn2)cc(C)c1S(=O)(=O)NCCOc1ccccc1	0%	.	2%	-14%	-1%	9%
COc1ccc(C2Nc3ccccc3C(=O)N2c2ccccc2F)cc1COc1ccc(NC(C)=O)cc1 (stereo unspecified)	.	.	.	.	.	-7%
Cc1ccc(/C=C/C(=O)N2CC(=O)Nc3ccccc32)o1	-10%	17%	-2%	22µM*	-19%	-10%
CCCCNC(=O)c1nn2c(C(F)(F)F)cc(-c3ccc(OC)cc3)nc2c1Br	-3%	4%	-2%	2%	12µM*	-23%
COc1ccc(Cl)cc1NC(=S)N(Cc1ccccc1C)CC1CCC(C(=O)O)CC1 (stereo unspecified)	20%	0%	2%	-4%	30µM*	6%
COc1ccc(NC(=O)c2cc3ccccc3cc2OC)cc1	-25%	0%	-5%	-6%	30µM*	?
COc1ccc(S(=O)(=O)N2CCCCC2c2cc(C(=O)N3CCOCC3)no2)cc1 (stereo unspecified)	-9%	.	.	.	-4%	.
Nc1cc(S(=O)(=O)O)cc2ccc(S(=O)(=O)O)cc12	-16%	.	.	.	-10%	5%
O=C(/C=C/c1cccs1)N1CCCCC1	-11%	-14%	-3%	2%	-5%	11%
N#Cc1c(C(F)(F)F)cc(-c2ccccc2)nc1SCC(=O)Nc1sc2c(c1C#N)CCC2	12%	-2%	-2%	-7%	30µM*	-4%
COc1ccc(NC(=O)CCc2nnc3ccc(N4CCC(C)CC4)nn23)cc1	9%	.	2%	1%	2%	-1%
Cc1cc(C)cc(OCC(=O)NNC(=O)CC(C)c2ccccc2)c1 (stereo unspecified)	-3%	.	.	.	-6%	.
Cc1ccccc1OCC(=O)NNC(=O)CSc1nc(N)cc(N)n1	14%	3%	0%	2%	21µM*	-5%

Compound activity: PubChem BioAssay, National Center for Advancing Translational Sciences (NCATS)
